According to PubChem BioAssay (Tox21):
Values joined by “and” are separate entries in the source; they are usually repeats but may differ in a detail not shown here. Identical values can stand only once. Inconclusive results are not listed. A call without a number means that no potency is given here. A structure can be active in one record and inactive in another. Active and inactive are the calls of the source. Unless noted, the call rests on the fitted dose curve; in most records, active means well fitted curve in the direction sought with a large enough effect in the repeat runs; inconclusive means weak or mixed curves; inactive means no such curve, though single readings can be large; an effect the other way counts as inactive or inconclusive.

Assays:
[1] = qHTS assay to identify small molecule antagonists of the estrogen receptor alpha (ER-alpha) signaling pathway using the BG1 cell line in the presence of 0.1 nM 17-beta-estradiol - cell viability counter screen (AID 1259241); further: nearly all actives have a fitted effect of over 40% in size
Outline: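 Measures cytotoxicity alongside the ER-alpha antagonist readout: VM7Luc4E2 cells, charcoal-stripped serum, 0.1 nM 17beta-estradiol final, 22 hr compound incubation at 37C, CellTiter-Fluor fluorescence.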

[2] = qHTS assay to identify small molecule HDAC inhibitors (AID 1259364);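 further: wild-type HCT-116 cells with endogenous class I/II HDAC activity; nearly all actives have a fitted effect of over 45% in size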; on activity change, negative = inhibition: top concentration of the series differs between compounds
Outline: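 HCT-116 (wild type), 1,500 cells/well, overnight; compound 2 hr 37C 5% CO2; HDAC-Glo I/II reagent 30 min RT; luminescence readout.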

[3] = qHTS assay to identify small molecule HDAC inhibitors - cell viability counter screen (AID 1259365); further: nearly all actives have a fitted effect of over 50% in size; on activity change, negative = cytotoxicity: series mostly up to about 92 µM
Outline: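 Following a 2hr exposure of overnight-plated wild-type HCT-116 cells to DMSO-delivered compounds, CellTiter-Glo was added and luminescence recorded after 30min at room temperature.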

[4] = qHTS assay to identify small molecule agonists of the sonic hedgehog signaling (Shh) pathway - cell viability counter screen (AID 1259366); further: nearly all actives have a fitted effect of over 50% in size
Outline: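 After a 4hr attachment at 37C, NIH/3T3 cells bearing an integrated Gli1-driven luciferase reporter were dosed with compounds. Treatment lasted 24hr, with the final hour including CellTiter-Fluor for a fluorescence viability measurement.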

[5] = qHTS assay to identify small molecule antagonists of the sonic hedgehog signaling (Shh) pathway - cell viability counter screen (AID 1259367); further: nearly all actives have a fitted effect of over 55% in size
Outline: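 Viability was read by CellTiter-Fluor fluorescence in the same wells, reagent added 23 hr into compound treatment and incubated 1 hr at 37C. The 3T3 Gli1-Luc reporter cells (2,000/well) received conditioned medium after compound and ran 24 hr.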

[6] = qHTS assay to identify small molecule agonists of the sonic hedgehog signaling (Shh) pathway (AID 1259368; calls by dose curve; further: nearly all actives have a fitted effect of over 15% in size;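 on activity change: NIH/3T3-derived 3T3Gli1-Luc cells carrying a stable Gli1-driven firefly luciferase reporter; series mostly up to about 92 µM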)
Outline: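 Read-out: firefly luciferase luminescence from a Gli1 response element reporter stably integrated in NIH/3T3-derived 3T3Gli1-Luc cells, measured 30 min at room temperature after reagent addition. Compound exposure lasted 24 hr at 37 C, 5% CO2.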

[7] = qHTS assay to identify small molecule antagonists of the androgen receptor (AR) signaling pathway using the MDA cell line in the presence of 0.5 nM R1881 - cell viability counter screen (AID 1259242); further: nearly all actives have a fitted effect of over 45% in size
Outline: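 Live-cell protease fluorescence, CellTiter-Fluor, 30 min at 37C. Cells: MDA-kb2, 3,000/well, preincubated 5 hr. Compounds plus 0.5 nM R1881 final, 16 hr, 37C, 0% CO2.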

[8] = qHTS assay to identify small molecule phospholipidosis (PLD) inducers (AID 1259344; active means well fitted curve in the direction sought with a large enough effect; an effect the other way counts as inactive or inconclusive)
Outline: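 Phospholipid accumulation was scored by imaging: fixed, Hoechst-counterstained HepG2 cells stained with LipidTOX Red after 24 h compound exposure at 37 C. Read-outs were pit count and pit intensity per well or per cell, with amiodarone and DMSO controls.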

[9] = biological target: Androgen receptor (Homo sapiens) (UniProt P10275); assay: qHTS assay to identify small molecule antagonists of the androgen receptor (AR) signaling pathway using the MDA cell line in the presence of 0.5 nM R1881 (AID 1259243); further: nearly all actives have a fitted effect of over 50% in size
Androgen receptor (Homo sapiens), sequence (P10275 whole entry, looked up): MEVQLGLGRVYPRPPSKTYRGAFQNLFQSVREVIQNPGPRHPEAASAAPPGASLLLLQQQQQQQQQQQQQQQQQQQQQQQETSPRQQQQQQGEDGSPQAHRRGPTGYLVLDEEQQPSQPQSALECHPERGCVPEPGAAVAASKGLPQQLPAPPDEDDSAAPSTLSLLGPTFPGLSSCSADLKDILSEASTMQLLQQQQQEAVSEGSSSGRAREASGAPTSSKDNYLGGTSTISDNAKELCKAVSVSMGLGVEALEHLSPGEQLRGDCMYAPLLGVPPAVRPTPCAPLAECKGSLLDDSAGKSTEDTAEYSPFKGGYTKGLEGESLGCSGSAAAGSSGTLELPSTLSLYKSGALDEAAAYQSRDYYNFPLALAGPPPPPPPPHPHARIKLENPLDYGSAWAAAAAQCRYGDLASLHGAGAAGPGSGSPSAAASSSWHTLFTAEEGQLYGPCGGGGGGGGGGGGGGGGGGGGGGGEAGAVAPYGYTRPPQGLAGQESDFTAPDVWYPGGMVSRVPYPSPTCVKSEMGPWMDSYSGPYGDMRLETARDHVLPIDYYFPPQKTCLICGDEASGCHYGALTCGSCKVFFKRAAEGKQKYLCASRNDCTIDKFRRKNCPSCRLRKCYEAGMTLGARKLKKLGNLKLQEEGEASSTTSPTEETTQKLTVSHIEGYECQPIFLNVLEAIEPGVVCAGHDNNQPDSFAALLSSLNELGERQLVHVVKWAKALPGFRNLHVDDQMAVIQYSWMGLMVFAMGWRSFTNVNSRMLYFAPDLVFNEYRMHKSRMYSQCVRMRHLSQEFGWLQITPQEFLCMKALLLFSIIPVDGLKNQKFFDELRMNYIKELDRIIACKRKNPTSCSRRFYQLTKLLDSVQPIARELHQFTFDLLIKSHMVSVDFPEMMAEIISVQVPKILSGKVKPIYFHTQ
Outline: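 MDA-kb2, MMTV-luc (AR/GR elements); 3,000 cells/well; cpd + 0.5 nM R1881 final; 16 hr 37C, 0% CO2; ONE-Glo 30 min RT; luminescence.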

[10] = biological target: Estrogen receptor (Homo sapiens) (UniProt P03372); assay: qHTS assay to identify small molecule antagonists of the estrogen receptor alpha (ER-alpha) signaling pathway using the BG1 cell line in the presence of 0.1 nM 17-beta-estradiol (AID 1259244); further: nearly all actives have a fitted effect of over 50% in size
Estrogen receptor (Homo sapiens), sequence (P03372 whole entry, looked up): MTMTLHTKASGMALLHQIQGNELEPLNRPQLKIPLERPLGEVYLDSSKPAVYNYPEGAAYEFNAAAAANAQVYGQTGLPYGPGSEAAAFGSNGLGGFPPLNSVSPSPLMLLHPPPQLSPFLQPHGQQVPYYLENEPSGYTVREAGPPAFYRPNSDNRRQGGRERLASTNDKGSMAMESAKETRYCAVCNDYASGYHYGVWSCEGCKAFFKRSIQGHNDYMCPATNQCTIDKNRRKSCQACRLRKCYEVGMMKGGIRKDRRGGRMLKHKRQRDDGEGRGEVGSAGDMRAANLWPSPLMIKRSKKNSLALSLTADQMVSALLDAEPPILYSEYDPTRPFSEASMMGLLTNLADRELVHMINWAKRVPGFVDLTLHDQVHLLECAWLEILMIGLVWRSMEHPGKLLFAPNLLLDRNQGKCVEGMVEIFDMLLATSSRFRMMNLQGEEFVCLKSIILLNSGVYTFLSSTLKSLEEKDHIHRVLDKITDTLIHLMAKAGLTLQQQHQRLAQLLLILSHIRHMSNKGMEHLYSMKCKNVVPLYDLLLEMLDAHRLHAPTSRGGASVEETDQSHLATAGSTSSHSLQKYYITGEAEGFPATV
Outline: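 Luminescence after ONE-Glo (30 min, room temperature) measured ERE-luciferase activity in VM7Luc4E2 cells treated 22 h with compound and 0.1 nM final 17beta-estradiol as stimulator.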
Potency means the concentration at half of the fitted maximal effect.

## Oc1cc2c(cc1O)[C@H]1c3ccc(O)c(O)c3OC[C@@]1(O)C2
[1]
  Potency: 27.6 µM (active)
[2]
  Potency: 55.1 µM (active)
[3]
  Potency: inactive
[4]
  Potency: 27.6 µM (active)
[5]
  Potency: 27.6 µM (active)
[6]
  Potency: inactive

## CC(=O)OCCN(CCOC(C)=O)c1ccc(N=Nc2ccc([N+](=O)[O-])cc2C#N)cc1
[7]
  Potency: 54.5 µM (active)
[2]
  Potency: 27.3 µM (active)
[3]
  Potency: 24.3 µM (active)
[4]
  Potency: 48.6 µM (active)
[5]
  Potency: 54.5 µM (active)
[6]
  Potency: inactive

## C[C@@H]1CN(CCCn2c3ccccc3c3ccccc32)C[C@H](C)N1
[1]
  Potency: inactive
[8]
  Potency: 10 µM (active)
[2]
  Potency: inactive
[3]
  Potency: inactive
[4]
  Potency: 33.5 µM (active)
[5]
  Potency: 33.5 µM (active)
[6]
  Potency: inactive

## COc1cc(C(=O)NC2CCN(C)CC2)ccc1Nc1ncc2c(n1)N(C1CCCC1)CC(F)(F)C(=O)N2C
[9]
  Potency: inactive
[10]
  Potency: 2.81 µM (active)
[2]
  Potency: inactive
[3]
  Potency: inactive
[4]
  Potency: 5.6 µM (active)
[5]
  Potency: 0.791 µM (active)
[6]
  Potency: inactive

## CC(=O)Nc1cc(S(=O)(=O)O)cc2cc(S(=O)(=O)O)c(N=Nc3ccccc3)c(O)c12
[1]
  Potency: 19.3 µM (active)
[7]
  Potency: 27.3 µM (active)
[2]
  Potency: inactive
[4]
  Potency: 27.3 µM (active)
[5]
  Potency: 24.3 µM (active)

## CCCC(C(=O)OCCN(CC)CC)(c1ccccc1)c1ccccc1
[1]
  Potency: inactive
[10]
  Potency: inactive
[2]
  Potency: inactive
[3]
  Potency: inactive
[5]
  Potency: inactive
[6]
  Potency: inactive

## CC(C)=CCC/C(C)=C/CC/C(C)=C/C(=O)OCC(=O)[C@@]1(O)CC[C@H]2[C@@H]3CCC4=CC(=O)C=C[C@]4(C)[C@H]3[C@@H](O)C[C@@]21C
[9]
  Potency: inactive
[2]
  Potency: inactive
[3]
  Potency: inactive
[4]
  Potency: inactive
[5]
  Potency: inactive
[6]
  Potency: inactive

## O=C1c2ccccc2C(=O)c2c(O)c(O)cc(O)c21
[2]
  Potency: inactive
[3]
  Potency: inactive
[6]
  Potency: inactive

## CN1C(=O)N(c2ccccc2Br)Cc2cnc(Nc3ccc4c(c3)OCC(CO)O4)nc21 (configuration not stated)
[2]
  Potency: inactive
[3]
  Potency: inactive
[4]
  Potency: 0.193 µM (active)
[5]
  Potency: 1.72 µM (active)
[6]
  Potency: inactive

## Cc1cc(O)ccc1O
[7]
  Potency: inactive
[2]
  Potency: inactive
[3]
  Potency: inactive
[6]
  Potency: inactive

## COc1ccccc1N1CCN(CCCCNC(=O)c2ccc(-c3ccc(C(C)=O)cc3)cc2)CC1
[1]
  Potency: inactive
[2]
  Potency: inactive
[3]
  Potency: inactive
[4]
  Potency: inactive
[5]
  Potency: inactive
[6]
  Potency: inactive

## CC(C)COCC(CN(Cc1ccccc1)c1ccccc1)N1CCCC1 (configuration not stated)
[7]
  Potency: 29.8 µM (active)
[10]
  Potency: 29.8 µM (active)
[8]
  Potency: inactive
[2]
  Potency: inactive
[3]
  Potency: inactive

## CN1CCCC(CC2c3ccccc3Sc3ccccc32)C1 (configuration not stated)
[1]
  Potency: inactive
[10]
  Potency: inactive
[2]
  Potency: inactive
[3]
  Potency: inactive
[6]
  Potency: inactive

## CC(C)c1nc(CN(C)C(=O)N[C@H](C(=O)N[C@@H](Cc2ccccc2)C[C@H](O)[C@H](Cc2ccccc2)NC(=O)OCc2cncs2)C(C)C)cs1
[7]
  Potency: inactive
[10]
  Potency: inactive
[8]
  Potency: inactive and 10 µM (active)
[2]
  Potency: inactive
[3]
  Potency: inactive
[4]
  Potency: 6.68 µM (active)
[5]
  Potency: 7.5 µM (active)
[6]
  Potency: inactive

## CN1CCCC(n2nc(Cc3ccc(Cl)cc3)c3ccccc3c2=O)CC1 (configuration not stated)
[7]
  Potency: inactive
[2]
  Potency: inactive
[3]
  Potency: inactive
[5]
  Potency: 10.6 µM (active)

## Nc1nnc(-c2ccc([N+](=O)[O-])o2)o1
[1]
  Potency: 61.1 µM (active)
[10]
  Potency: 54.5 µM (active)
[2]
  Potency: inactive
[3]
  Potency: inactive
[5]
  Potency: 27.3 µM (active)
[6]
  Potency: inactive

## C=CC(=O)OCC1CC2CC1C1CCC(COC(=O)C=C)C21 (configuration not stated)
[1]
  Potency: inactive
[7]
  Potency: inactive
[2]
  Potency: inactive
[3]
  Potency: inactive
[6]
  Potency: inactive

## CC[C@]1(O)C[C@H]2CN(CCc3c([nH]c4ccccc34)[C@@](C(=O)OC)(c3cc4c(cc3OC)N(C=O)[C@H]3[C@@](O)(C(=O)OC)[C@H](OC(C)=O)[C@]5(CC)C=CCN6CC[C@]43[C@@H]65)C2)C1
[1]
  Potency: inactive
[7]
  Potency: inactive
[2]
  Potency: inactive
[3]
  Potency: inactive
[6]
  Potency: inactive

## N#[N+]c1ccc2c(S(=O)(=O)[O-])cccc2c1O
[1]
  Potency: inactive
[7]
  Potency: inactive
[3]
  Potency: inactive
[5]
  Potency: inactive
[6]
  Potency: inactive

## Cc1c(C)c2c(c(C)c1OC(=O)CCC(=O)OCCO)CC[C@@](C)(CCC[C@H](C)CCC[C@H](C)CCCC(C)C)O2
[7]
  Potency: inactive
[10]
  Potency: inactive
[2]
  Potency: inactive
[3]
  Potency: inactive
[4]
  Potency: inactive
[5]
  Potency: inactive
[6]
  Potency: inactive

## O=[N+]([O-])c1ccc(O/N=C/c2cc(Br)c(O)c(Br)c2)c([N+](=O)[O-])c1
[1]
  Potency: 24.2 µM (active)
[10]
  Potency: 30.5 µM (active)
[3]
  Potency: inactive
[6]
  Potency: inactive

## c1ccc(C[n+]2cccc3ccccc32)cc1
[1]
  Potency: inactive
[10]
  Potency: 27.3 µM (active)
[2]
  Potency: inactive
[3]
  Potency: inactive
[4]
  Potency: inactive

## Oc1cccc(O)c1O
[7]
  Potency: inactive
[8]
  Potency: inactive
[2]
  Potency: inactive
[3]
  Potency: inactive
[5]
  Potency: 48.1 µM (active)
[6]
  Potency: inactive

## Nc1nc2ccc([N+](=O)[O-])cc2s1
[9]
  Potency: 6.86 µM (active)
[8]
  Potency: inactive
[2]
  Potency: 17.7 µM (active)
[3]
  Potency: inactive
[6]
  Potency: inactive

## Cc1cc2c(OCC(CNC(C)(C)C)OC(=O)c3ccccc3)cccc2[nH]1 (configuration not stated)
[1]
  Potency: inactive
[10]
  Potency: inactive
[8]
  Potency: inactive
[2]
  Potency: inactive
[3]
  Potency: inactive
[4]
  Potency: inactive
[5]
  Potency: inactive
[6]
  Potency: inactive

## O=[N+]([O-])c1ccc(Nc2ccc(Nc3ccccc3)c(S(=O)(=O)O)c2)c([N+](=O)[O-])c1
[2]
  Potency: inactive
[3]
  Potency: inactive
[6]
  Potency: inactive

## Cc1cc(=O)c2c(O)c3c(O)cc(=O)c4c3c3c(cc(O)c1c23)C(C)(C)C=4O
[8]
  Potency: inactive
[2]
  activity change, negative = inhibition: 3.66% [at 19 µM] (inactive)
[3]
  activity change, negative = cytotoxicity: 2.88% [at 19 µM] (inactive)
[4]
  viability change, negative = cytotoxic: 17.6% [at 19 µM] (inactive)
[5]
  viability change, negative = cytotoxic: -14.6% [at 19 µM] (inactive)
[6]
  activity change: -5.72% [at 18.9 µM, stronger effect = higher value] (inactive)

## O=c1cc(-c2ccccc2)oc2cc(O)cc(O)c12
[7]
  Potency: inactive
[9]
  Potency: inactive
[2]
  Potency: 6.86 µM (active)
[3]
  Potency: inactive
[4]
  Potency: 48.6 µM (active)
[5]
  Potency: 61.1 µM (active)
[6]
  Potency: inactive

## CCOc1ccc(Cc2nccc3cc(OCC)c(OCC)cc23)cc1OCC
[1]
  Potency: inactive
[9]
  Potency: 10.6 µM (active)
[10]
  Potency: 8.41 µM (active)
[8]
  Potency: inactive
[2]
  Potency: inactive
[3]
  Potency: inactive
[4]
  Potency: inactive
[5]
  Potency: inactive

## Brc1cc2ccccc2c2ccccc12
[1]
  Potency: inactive
[10]
  Potency: inactive
[2]
  Potency: inactive
[3]
  Potency: inactive
[4]
  Potency: inactive
[5]
  Potency: inactive
[6]
  Potency: inactive

## Nc1ccc(N=Nc2ccccc2)c(N)c1
[1]
  Potency: 26.7 µM (active)
[10]
  Potency: inactive
[2]
  Potency: 1.5 µM (active)
[3]
  Potency: inactive
[6]
  Potency: 1.34 µM (active)

## CCOC(=O)OC(C)OC(=O)[C@@H]1N2C(=O)[C@@H](NC(=O)[C@H](N)c3ccccc3)[C@H]2SC1(C)C (some centres not stated)
[7]
  Potency: inactive
[8]
  Potency: inactive
[2]
  Potency: inactive
[3]
  Potency: inactive
[4]
  Potency: inactive
[5]
  Potency: inactive
[6]
  Potency: inactive
